Source: PubChem BioAssay (NCATS)
Where “and” joins values, the source holds several entries; their conditions need not be identical. Identical values can stand only once. Records with an inconclusive call do not appear. Calls of active or inactive are those of the source. Unless noted, calls come from the whole dose curve; as a rule, active = well fitted curve in the direction sought with a large enough effect; inconclusive = small, poorly fitted or top-dose-only effect, or another doubt; inactive = no such curve, though single readings can be large; an effect the other way counts as inactive or inconclusive.

Columns and labels:
[1] = Validation of Assay for Modulators of Lamin A Splicing (AID 1459; active = well fitted curve in the direction sought with a large enough effect in the signal ratio; the % refers to the signal ratio;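 note: cells exposed to compound for two days before reading; 0% is about no effect; ratio rise marks activators and ratio drop marks inhibitors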)
Summary of the method: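 S3 HeLa cells stably expressing a lamin A-EGFP splicing minigene and DsRed2 were seeded at 600 cells/well in Opti-MEM with 2% FBS, pin-dosed, and incubated 48 hrs at 37 °C, 5% CO2. Laser-scanning cytometry (488 nm) gave GFP/RFP total intensity ratio.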

[2] = biological target: DNA repair nuclease/redox regulator APEX1 (Homo sapiens) (UniProt P27695); assay: qHTS Validation Assay for Inhibitors of the Human Apurinic/apyrimidinic Endonuclease 1 (APE1) (AID 1705;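 note: TAMRA fluorescence gain over two minutes as APE1 cuts a quenched THF abasic duplex; % is set by controls: 0 for no effect and ±100 for the full control effect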)
Summary of the method: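 Human APE1 was preincubated with compound for 15 min at room temperature, then 50 nM (final) THF-abasic double-stranded DNA substrate bearing 5'-TAMRA and 3'-BHQ-2 was added. Incision-driven fluorescence rise (ex 525/em 598 nm) was read kinetically.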

[3] = Counterscreen for APE1 Inhibitors: Fluorescent Dye Displacement Validation Assay (AID 1707);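 note: plate controls were ThO with dsDNA and no compound for no effect and ThO without dsDNA for full effect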
Summary of the method: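 Endpoint fluorescence read at 480 nm excitation / 540 nm emission; DNA-binding compounds lower signal by displacing 250 nM Thiazole Orange from 50 nM dsDNA containing a tetrahydrofuran abasic site, Tris-HCl pH7.5 buffer with NaCl and MgCl2.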

[4] = qHTS for differential inhibitors of proliferation of Plasmodium falciparum line 7G8 (AID 1815);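 note: parasite growth measured after three days of incubation; plate controls were vehicle wells for no effect and reference inhibitor wells for full effect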
[5] = qHTS for differential inhibitors of proliferation of Plasmodium falciparum line GB4 (AID 1816); settings: Potency: Plasmodium falciparum GB4 proliferation inhibition;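 note: parasite growth measured after 72 h incubation; 0% = vehicle DMSO and -100% = reference inhibitor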
[6] = qHTS for differential inhibitors of proliferation of Plasmodium falciparum line 3D7 (AID 1876);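 note: parasite growth measured after three days of culture; 0% = vehicle wells and -100% = reference inhibitor wells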
[7] = qHTS for differential inhibitors of proliferation of Plasmodium falciparum line D10 (AID 1877);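 note: parasites grown with compound for 72 h before DNA staining; plate controls were vehicle wells for no effect and reference inhibitor wells for full effect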
[8] = qHTS for differential inhibitors of proliferation of Plasmodium falciparum line Dd2 (AID 1882); settings: Potency: Plasmodium falciparum Dd2 proliferation inhibition;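 note: plate controls were DMSO vehicle for no effect and 0.29 µM artemisinin for full effect; nearly all actives have a fitted effect of over 65% in size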
Summary of the method: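 SYBR Green DNA fluorescence (ex 485, em 535 nm) after overnight lysis quantifies parasite growth; compound exposure lasted 72 h at 37 C on infected red cells at 2.5% hematocrit, 0.3% parasitemia (final). Artemisinin 0.29 uM and vehicle wells define normalization.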

[9] = qHTS for differential inhibitors of proliferation of Plasmodium falciparum line W2 (AID 1883); settings: Potency: Plasmodium falciparum W2 proliferation inhibition;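 note: parasites grown with compound for 72 h before lysis and staining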; note: potency is the fitted concentration of half-maximal effect;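 for activity change, negative = inhibition: 0% = vehicle wells and -100% = control inhibitor wells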
[10] = qHTS for differential inhibitors of proliferation of Plasmodium falciparum line HB3 (AID 1886); settings: Potency: Plasmodium falciparum HB3 proliferation inhibition;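 note: parasites grown with compound for 72 h before SYBR Green readout; plate controls were vehicle for no effect and reference inhibitor for full effect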
[11] = qHTS Assay for Modulators of Human Peripheral Myelin Protein 22 (PMP22) Expression/Activity (AID 1967; active = well fitted curve in the direction sought with a large enough effect in the signal ratio; the % refers to the signal ratio;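 note: 0% = untreated cells and 100% end not stated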)
Summary of the method: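 MSC80 mouse Schwann cells stably carrying Pmp22 promoter–green click beetle luciferase plus EF-alpha–red luciferase control were dosed for 24h at 37 °C. Dual-colour luminescence was filter-overlap corrected; %Activity came from green/red ratio versus untreated cells.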

[12] = biological target: Ferritin light chain (Equus caballus) (UniProt P02791); assay: qHTS Validation Assay for Identification of Novel General Anesthetics (AID 2323); note: % is set by controls: 0 for no effect and ±100 for the full control effect
Summary of the method: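 Competitive displacement of profluorescent 1-aminoanthracene (1-AMA, 50% saturated solution in PBS) from 10 uM horse-spleen apoferritin. Compounds incubated 10 min at room temperature; fluorescence read at 380 nm excitation/535 nm emission, normalized to free 1-AMA and complex, fitted with four-parameter Hill equation.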

[13] = biological target: ATP-dependent DNA helicase Q1 (Homo sapiens) (UniProt P46063); assay: qHTS Validation Assay for Inhibitors of RecQ-Like Dna Helicase 1 (RECQ1) (AID 2353);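 note: plate controls were DMSO vehicle for no effect and enzyme-free control for full effect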
Summary of the method: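 RECQ1T1 50 nM; forked duplex (20 bp + 30-nt ss tails) 200 nM, ATP 2 mM final; pH 8.0, 2 mM MgCl2, 2.5 ug/ml poly(dI-dC); 15 min compound preincubation; discontinuous kinetic read over 2 h at RT.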

[14] = Cytometric Cell-Based qHTS for Inhibitors of the mTORC1 Signaling Pathway in MEF (Tsc2-/-, p53-/-) Cells (AID 2660);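 note: Tsc2 and p53 null MEFs carrying empty vector with compound for 24 h; percent of cells above a phospho-rpS6 to PI ratio cutoff in each well; plate controls were DMSO for no effect and rapamycin for full effect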
Summary of the method: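 Cells are plated, treated with compound for 24 hrs at 37 degree Celsius, then fixed, blocked and immunostained for phospho-rpS6 Ser235/236. Propidium iodide counterstain follows. Per-well % positive cells is derived from the PI-normalized phospho-S6 signal.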

[15] = High Content Imaging Cell-Based qHTS for Inhibitors of the mTORC1 Signaling Pathway in MEF (Tsc2-/-, p53-/-) Cells (AID 2666);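 note: percent of cells scored positive for phospho-rpS6 Ser235/236 immunostaining by imaging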
Summary of the method: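 Inhibition of rpS6 phosphorylation is measured by immunofluorescence imaging in empty-vector Tsc2-/-, p53-/- mouse embryonic fibroblasts after 24 hrs compound exposure at 37 degree Celsius. Results are reported as % positive cells per well.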

[16] = biological target: RecQ-like DNA helicase BLM (Homo sapiens) (UniProt P54132); assay: qHTS Validation Assay for Inhibitors of Bloom's syndrome helicase (BLM) (AID 2364);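 note: plate controls were DMSO vehicle for no effect and enzyme-free control for full effect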
Summary of the method: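 BLM 50 nM in 25 mM Tris-HCl pH 8.0, 5 mM NaCl, 2 mM MgCl2, 1 mM DTT, 0.01% Tween-20, 2.5 ug/ml poly(dI-dC); 15 min cpd preinc, RT. Start: 200 nM forked DNA + 2 mM ATP (final). TAMRA read, 2 reads 2 h apart.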

[17] = qHTS Assay for Lipid Storage Modulators (AID 1519; calls by dose curve; for activity change, negative = inhibition: % is set by controls: 0 for no effect and ±100 for the full control effect); settings: Drosophila S3 cells, BODIPY lipid droplet/cell ratio, laser cytometry, cells loaded with oleic acid
Summary of the method: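 Cells seeded at 5,000 per well were treated with compounds over a concentration series and loaded with oleic acid (400 uM, as added). Lipid droplet fluorescence (488 nm excitation, 500-530 nm channel) was read by laser-scanning cytometry and normalized to 20 uM Triacsin C.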

[18] = biological target: Endonuclease 4 (Escherichia coli (strain K12)) (UniProt P0A6C1); assay: Counterscreen for APE1 Inhibitors: qHTS Validation Assay for Inhibitors of Endonuclease IV (AID 1708); note: % is set by controls: 0 for no effect and ±100 for the full control effect
Summary of the method: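 Enzyme (2 nM) + compound, 15 min RT; add 50 nM TAMRA/BHQ-2 THF-site dsDNA; kinetic read ex525/em598, 3 reads/60 s; activity = read 3 − read 1. Buffer Tris pH 7.5, 50 mM NaCl, 2 mM MgCl2, DTT, Tween-20.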

[19] = measured here: cell count channel max response
[20] = measured here: lipid channel max response

Chain of DNA repair nuclease/redox regulator APEX1 (Homo sapiens) (P27695 whole entry, looked up): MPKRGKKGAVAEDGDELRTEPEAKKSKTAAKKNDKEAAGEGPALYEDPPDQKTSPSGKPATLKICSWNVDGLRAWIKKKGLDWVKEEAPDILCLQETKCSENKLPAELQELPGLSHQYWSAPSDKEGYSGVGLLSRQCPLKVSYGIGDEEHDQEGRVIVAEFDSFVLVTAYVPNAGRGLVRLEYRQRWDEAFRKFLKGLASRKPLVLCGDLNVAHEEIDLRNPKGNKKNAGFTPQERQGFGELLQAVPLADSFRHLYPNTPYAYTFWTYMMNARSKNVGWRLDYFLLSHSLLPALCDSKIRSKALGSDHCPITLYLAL
Chain of ATP-dependent DNA helicase Q1 (Homo sapiens) (P46063 whole entry, looked up): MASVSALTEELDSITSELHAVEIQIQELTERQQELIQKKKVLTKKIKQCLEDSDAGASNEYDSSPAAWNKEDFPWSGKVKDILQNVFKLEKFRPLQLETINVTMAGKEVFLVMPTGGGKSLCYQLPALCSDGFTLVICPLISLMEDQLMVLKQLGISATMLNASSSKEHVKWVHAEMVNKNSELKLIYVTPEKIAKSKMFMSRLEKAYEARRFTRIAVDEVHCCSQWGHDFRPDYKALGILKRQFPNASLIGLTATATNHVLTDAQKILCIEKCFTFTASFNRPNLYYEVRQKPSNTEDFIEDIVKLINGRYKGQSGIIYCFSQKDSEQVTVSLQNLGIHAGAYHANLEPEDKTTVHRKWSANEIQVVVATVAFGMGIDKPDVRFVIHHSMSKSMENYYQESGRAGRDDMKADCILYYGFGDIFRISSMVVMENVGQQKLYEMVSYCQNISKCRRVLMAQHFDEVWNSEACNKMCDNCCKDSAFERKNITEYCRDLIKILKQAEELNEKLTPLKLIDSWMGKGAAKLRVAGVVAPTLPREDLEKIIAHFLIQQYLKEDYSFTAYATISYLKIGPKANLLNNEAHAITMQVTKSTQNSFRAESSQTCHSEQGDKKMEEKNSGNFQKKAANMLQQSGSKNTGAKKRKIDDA
Chain of Ferritin light chain (Equus caballus) (P02791 2-175 limits assumed): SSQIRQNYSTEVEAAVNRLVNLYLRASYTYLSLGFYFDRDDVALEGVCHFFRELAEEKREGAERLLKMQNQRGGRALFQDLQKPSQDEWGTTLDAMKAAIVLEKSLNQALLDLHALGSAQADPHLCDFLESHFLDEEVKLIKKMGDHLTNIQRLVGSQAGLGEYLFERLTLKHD
Chain of RecQ-like DNA helicase BLM (Homo sapiens) (P54132 whole entry, looked up): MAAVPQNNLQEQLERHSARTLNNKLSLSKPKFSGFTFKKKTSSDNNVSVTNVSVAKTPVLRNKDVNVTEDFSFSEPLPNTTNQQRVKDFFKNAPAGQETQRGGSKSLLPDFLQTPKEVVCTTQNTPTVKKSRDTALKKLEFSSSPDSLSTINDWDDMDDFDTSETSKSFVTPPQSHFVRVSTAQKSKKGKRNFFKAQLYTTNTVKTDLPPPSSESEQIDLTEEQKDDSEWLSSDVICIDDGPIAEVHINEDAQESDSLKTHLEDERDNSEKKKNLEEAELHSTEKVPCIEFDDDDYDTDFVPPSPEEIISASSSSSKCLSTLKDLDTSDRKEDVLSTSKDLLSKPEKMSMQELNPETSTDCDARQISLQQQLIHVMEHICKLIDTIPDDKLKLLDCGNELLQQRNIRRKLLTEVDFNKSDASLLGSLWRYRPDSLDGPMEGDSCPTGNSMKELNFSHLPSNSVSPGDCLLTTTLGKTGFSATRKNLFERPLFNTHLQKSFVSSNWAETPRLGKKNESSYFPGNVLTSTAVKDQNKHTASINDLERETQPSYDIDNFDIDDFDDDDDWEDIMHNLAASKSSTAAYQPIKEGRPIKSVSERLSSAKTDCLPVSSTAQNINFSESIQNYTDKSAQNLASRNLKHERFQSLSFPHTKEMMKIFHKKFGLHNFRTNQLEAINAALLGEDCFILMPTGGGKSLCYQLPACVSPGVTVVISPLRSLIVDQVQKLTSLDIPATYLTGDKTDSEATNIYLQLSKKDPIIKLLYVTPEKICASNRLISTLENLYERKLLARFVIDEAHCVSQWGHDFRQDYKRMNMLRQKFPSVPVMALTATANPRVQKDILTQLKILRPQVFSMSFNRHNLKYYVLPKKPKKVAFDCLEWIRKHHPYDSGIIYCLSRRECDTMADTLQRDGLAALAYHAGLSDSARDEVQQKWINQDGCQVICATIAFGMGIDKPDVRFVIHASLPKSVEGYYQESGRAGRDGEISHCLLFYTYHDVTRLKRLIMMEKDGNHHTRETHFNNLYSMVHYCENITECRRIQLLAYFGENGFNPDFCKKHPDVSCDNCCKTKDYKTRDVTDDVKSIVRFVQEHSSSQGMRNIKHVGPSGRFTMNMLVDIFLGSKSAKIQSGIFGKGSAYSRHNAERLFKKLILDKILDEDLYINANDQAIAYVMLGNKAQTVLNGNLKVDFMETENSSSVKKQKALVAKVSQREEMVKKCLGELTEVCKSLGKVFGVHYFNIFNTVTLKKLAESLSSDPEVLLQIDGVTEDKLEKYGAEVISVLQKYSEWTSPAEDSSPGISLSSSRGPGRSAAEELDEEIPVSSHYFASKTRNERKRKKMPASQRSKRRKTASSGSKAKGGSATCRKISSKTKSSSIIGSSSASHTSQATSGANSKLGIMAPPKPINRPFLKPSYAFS

CC(=O)SCC[N+](C)(C)C
inactive: outcome [1] | Potency [2] | Potency [3] | Potency [4] | Potency [5] | Potency [6] | Potency [7] | Potency [8] | Potency [9] | Potency [10] | outcome [11] | Potency [12] | Potency [13] | outcome [14] | Potency [15]

CCCCN1CCC(n2c(=O)[nH]c3ccccc32)CC1
active: Potency [9] 8.91 µM
inactive: outcome [1] | Potency [2] | Potency [3] | Potency [4] | Potency [5] | Potency [6] | Potency [7] | Potency [8] | Potency [10] | Potency [12] | Potency [13] | Potency [16] | outcome [14] | Potency [15]

O=c1cc(-c2ccccc2)oc2c(O)c(O)ccc12
-5.87%: max response [17, 20]
inactive: activity change, negative = inhibition ([17]; at 57.5 µM (top of the series)) -5.17%
-10.5%: max response [17, 19]

O=C(O)CCCC[C@@H]1CCSS1
inactive: activity change, negative = inhibition ([17]; at 57.5 µM (top of the series)) -3.03% | Potency [2] | Potency [3] | Potency [4] | Potency [5] | Potency [6] | Potency [7] | Potency [8] | Potency [9] | Potency [10] | Potency [12] | Potency [13] | outcome [14]
-26.8%: max response [17, 19]
-29%: max response [17, 20]

Nc1cc(-c2ccncc2)c[nH]c1=O
inactive: activity change, negative = inhibition ([17]; at 25.7 µM (top of the series)) 3.03%
9.64%: max response [17, 20]
5.25%: max response [17, 19]

Oc1c(Br)cc(Br)c2cccnc12
0.383%: max response [17, 19]
3.22%: max response [17, 20]
inactive: activity change, negative = inhibition ([17]; at 57.5 µM (top of the series)) 1.03%

Cc1c(N)c(=O)n(-c2ccccc2)n1C
6.06% and 9.92%: max response [17, 20]
3.27% and 4.31%: max response [17, 19]
inactive: activity change, negative = inhibition ([17]; at 25.7 µM (top of the series)) -0.255% | activity change, negative = inhibition ([17]; at 57.5 µM (top of the series)) 3.79%

CCN1/C(=C/C(C)=O)Sc2ccc(OC)cc21
inactive: activity change, negative = inhibition ([17]; at 57.5 µM (top of the series)) 0.847% | Potency [2] | Potency [3] | Potency [18] | Potency [7] | Potency [8] | Potency [12] | Potency [13] | outcome [14] | Potency [15]
-21.7%: max response [17, 20]
active: Potency [9] 14.1 µM
-21.8%: max response [17, 19]
